Laboratory results: article PMC4552634, “A New Set of Chemical Starting Points with Plasmodium falciparum Transmission-Blocking Potential for Antimalarial Drug Discovery” (PLoS ONE, 2015)
Where two headings read alike, the source gives them in different places. In all, about 13,000 compounds went through this assay and about 3,200 (25%) showed an effect of 50% or more. Some of the results follow.

Tested on: P. falciparum stage V gametocytes
Parameters: BacTiter-Glo ATP luminescence viability of purified stage V gametocytes in 384-well plates, per cent inhibition versus DMSO

SMILES | % Inhibition (48 h, 5 µM; inhibitor) | % Inhibition (48 h, 5 µM, inhibitor)
O=C(Nc1ccc(Cl)cc1)c1ccc(CN2CCCN(Cc3cccc(F)c3)CC2)cc1 [TCMDC-136404] | -18.08% | 
N#Cc1ccc(CN2CCCN(Cc3cccc(NC(=O)c4ccc(-c5ccccc5)cc4)c3)CC2)cc1 [TCMDC-141838] | 91.89% | 
Cc1ccc(CC(C)NC[C@H](O)c2cccc(Cl)c2)cc1 (stereo partly drawn) [TCMDC-131477] |  | 11.62%
CCOP(=O)(OCC)c1ccc(OC)c(-c2ccc[nH]2)c1 [TCMDC-139023] | 22.96% | 
COC(=O)/C=C/C(=O)N[C@@H]1CC[C@@]2(O)[C@H]3Cc4ccc(O)c5c4[C@@]2(CCN3CC2CC2)[C@H]1O5 [TCMDC-125875] | 50.91% | 
C#CCN1CCC2=C(C1)c1c(O)cc(C(C)CCCc3ccc(F)cc3)cc1OC2(C)C (stereo not drawn) [TCMDC-124277] | -40.47% | 
O=C(/C=C/c1ccc(Cl)c(Cl)c1)NCCCCCN1CCCN(C(=O)Nc2ccc(C(F)(F)F)cc2)CC1 [TCMDC-135757] | 8.096% | 
Cc1cc(C)c(CC(C)NCC(O)c2cccc(C(F)(F)F)c2)c(C)c1 (stereo not drawn) [TCMDC-131460] | -4.216% | 
C[C@@H](CC1CCCCC1)NCc1ccccc1O [TCMDC-140305] | 71.87% | 
CCN(CC)CCOC(=O)C(OC)(c1ccccc1)c1ccccc1 [TCMDC-131779] | 18.56% | 
Cc1ccc(CC(C)NCC(O)c2cccc(C(F)(F)F)c2)c(C)c1 (stereo not drawn) [TCMDC-131465] | -0.5645% | 
CSc1ccc(C[C@@H](C)NC[C@H](O)c2cccc(Cl)c2)cc1 [TCMDC-131507] | 10.96% | 
Cc1nc(C)c(-c2ccc(Oc3ccc(OC(F)(F)F)cc3)cc2)c(OC(=O)N(CCNC(C)C)C(C)C)c1Br [TCMDC-132417] | 109% | 
CNCCN(C)C(=O)Oc1c(Br)c(C)nc(C)c1-c1ccc(Oc2ccc(OC(F)(F)F)cc2)cc1 [TCMDC-137377] | 86.68% | 
CNCCCN(C)C(=O)Oc1c(Br)c(C)nc(C)c1-c1ccc(Oc2ccc(OC(F)(F)F)cc2)cc1 [TCMDC-132416] | 117.8% | 
CNCCN(C)C(=O)Oc1c(Cl)c(C)nc(C)c1-c1ccc(Oc2ccc(OC(F)(F)F)cc2)cc1 [TCMDC-137384] | 42.19% | 
COc1ccc(CC(C)NCC(O)c2cccc(Cl)c2)cc1C (stereo not drawn) [TCMDC-131505] | 13.45% | 
CCc1ccc(CC(C)NCC(O)c2ccccc2)cc1 (stereo not drawn) [TCMDC-131463] | 17.08% | 
CN1CC(c2ccc(Cl)c(Cl)c2)OC1=N (stereo not drawn) [TCMDC-137454] | 1.442% | 
Cc1ccc(CC(C)NCC(O)c2cccc(C#N)c2)cc1 (stereo not drawn) [TCMDC-131451] | 40.18% | 
CCC1(C)CC(CCNCc2ccccc2O)(c2ccc(C)cc2)CCO1 (stereo not drawn) [TCMDC-124003] | 4.575% | 
COCCSc1ccc(CC(C)NCC(O)c2cccc(Cl)c2)cc1 (stereo not drawn) [TCMDC-131513] | 22.33% | 
CCCCCCCCCCS(=O)(=O)N[C@H](COCc1cccc(Oc2ccccc2)c1)COP(=O)(O)OC [TCMDC-131877] | 13.38% | 

SMILES | % Inhibition (48 h, 5 µM; inhibitor) | % Inhibition (48 h, 5 µM, inhibitor)
CC(C)CCN1C(=O)C(NC(=O)Oc2ccccc2)C(=O)N(CC23CC4CC(CC(C4)C2)C3)c2ccccc21 (stereo not drawn) [TCMDC-137160] | -43.48% | 
CCCC(=O)c1c(O)c2ccccc2oc1=O [TCMDC-123881] | 11.83% | 
Cc1ccc(C[C@@H](C)NC[C@H](O)c2cccc(C(F)(F)F)c2)cc1 [TCMDC-131449] | 8.152% | 
[O-]c1n[n+](C2CCCCC2)no1 [TCMDC-138090] | 57.64% | 
CCOC(C(=O)OCCN(C(C)C)C(C)C)(c1ccccc1)c1ccccc1 [TCMDC-131391] | -28.65% | 
COc1ccc(C[C@@H](C)NC[C@H](O)c2cccc(Cl)c2)cc1F [TCMDC-131516] |  | 9.097%
Cc1cccc(N2CCN(Cc3cc(Cl)ccc3O)CC2)c1C [TCMDC-123718] | -35.86% | 
Oc1cc2c(cc1CN1CCN(Cc3ccccc3)CC1)CCC2 [TCMDC-125104] | 73.14% | 
Cc1ccc(C)c(N2CCN(Cc3ccccc3O)CC2)c1 [TCMDC-123518] | 7.065% | 
COc1ccc(O)c(CN2CCN(c3cc(C)ccc3C)CC2)c1 [TCMDC-124056] | 6.084% | 
CCN(CC)CCN1C(=O)C(O)(c2ccccc2Cl)c2c1cc(C(N)=O)cc2C(F)(F)F (stereo not drawn) [TCMDC-133544] | 37.34% | 
COc1ccc(CC(C)NCC(O)c2cccc(Br)c2)cc1 (stereo not drawn) [TCMDC-131496] | 20.1% | 
COc1ccc(C[C@@H](C)NC[C@H](O)c2cccc(Cl)c2)cc1F [TCMDC-131502] |  | 8.677%
COC(C(=O)OCCC1CCCN1C)(c1ccccc1)C1CCCCC1 (stereo not drawn) [TCMDC-131374] | 34.4% | 
CCOC(C(=O)OCC1CCCN1C)(c1ccccc1)c1ccccc1 (stereo not drawn) [TCMDC-131676] | 62.64% | 
CCCCOC(C(=O)OCC1CCCN1C)(c1ccccc1)c1ccccc1 (stereo not drawn) [TCMDC-131730] | -23.33% | 
CCOC(C(=O)OCC1CCCN(C)C1)(c1ccccc1)c1ccccc1 (stereo not drawn) [TCMDC-131382] | 13.79% | 
CCOC(C(=O)OCC1CCCN1C(C)C)(c1ccccc1)c1ccccc1 (stereo not drawn) [TCMDC-131750] | -3.502% | 
COC(C(=O)OCCC1CCCN1C)(c1ccccc1)c1ccccc1 (stereo not drawn) [TCMDC-131780] | 73.28% | 
Cc1ccc(CC(C)NCC(O)c2cccc(Br)c2)cc1 (stereo not drawn) [TCMDC-131444] | 5.106% | 
CCN(CC)CCN1C(=O)C(O)(c2ccccc2Cl)c2c1cc(C#N)cc2C(F)(F)F (stereo not drawn) [TCMDC-132583] | -22.22% | 
CCCCCC(C)C(C)c1cc(OC(N)=O)c2c(c1)OC(C)(C)C=C2c1ccncc1 (stereo not drawn) [TCMDC-131796] | -24.09% | 
O=P(O)(O)Oc1c(Br)cc(Br)cc1-c1cc(Br)cc(Br)c1O [TCMDC-131736] | 1.085% | 

SMILES | % Inhibition (48 h, 5 µM; inhibitor) | % Inhibition (48 h, 5 µM, inhibitor)
COc1ccccc1CC(C)NCC(O)c1cccc(Cl)c1 (stereo not drawn) [TCMDC-131497] | -23.86% | 
COc1cc(NCCCNC(=O)c2cn(Cc3ccccc3)c3ccccc23)nc2ccccc12 [TCMDC-140140] | 60.42% | 
CN(C)CCC(=O)c1ccccc1 [TCMDC-125532] | 42.07% | 
Cc1ccc(CC(C)NCC(O)c2cccc(C(F)(F)F)c2)cc1F (stereo not drawn) [TCMDC-131520] | 16.03% | 
O=C(c1ccco1)c1cn(CCOc2ccccc2)c2ccccc12 [TCMDC-124426] | -19.68% | 
COc1ccc(OCCn2cc(C(=O)c3ccco3)c3ccccc32)cc1 [TCMDC-124425] | 55.18% | 
Cc1ccc(CC(C)NCC(O)c2cccc(Cl)c2)cc1F (stereo not drawn) [TCMDC-131522] | 25.69% | 
CC[C@H]1CN2CCc3cc(OC)c(OC)cc3[C@@H]2C[C@@H]1C[C@H]1NCCc2c1cc(OC)c(OC)c2Br [TCMDC-131803] | 73.47% | 
CC[C@H]1CN2CCc3cc(OC)c(OC)cc3[C@@H]2C[C@@H]1C[C@H]1NCCc2c1cc(OC)c(O)c2Cl [TCMDC-131802] | 83.05% | 
CC[C@H]1CN2CCc3cc(OC)c(OC)cc3[C@@H]2C[C@@H]1C[C@H]1NCCc2c1cc(OC)c(O)c2I [TCMDC-131829] | 88.82% | 
COc1ccc(NC(=O)NCC2CCCN(CCCCCNC(=O)/C=C/c3ccc(Cl)c(Cl)c3)C2)c(OC)c1 (stereo not drawn) [TCMDC-139520] | -54.43% | 
Cc1ccc(CC(C)NC[C@H](O)c2cccc(Cl)c2)cc1 (stereo partly drawn) [TCMDC-131434] |  | 17.71%
Cc1ccc(CC(C)NCC(O)c2cccc([N+](=O)[O-])c2)cc1 (stereo not drawn) [TCMDC-131459] | 42.66% | 
CC(O)C1CCCCN1C(=O)c1cccc(-c2ccc(-c3nc4cc(F)ccc4[nH]3)cc2)c1 (stereo not drawn) [TCMDC-132337] | -4.748% | 
CC(Cc1ccc(C(C)(C)C)cc1)NCC(O)c1ccccc1 (stereo not drawn) [TCMDC-131461] | -2.665% | 
COc1cccc(CC(C)NCC(O)c2cccc(Cl)c2)c1 (stereo not drawn) [TCMDC-131508] | -2.665% | 
COc1ccc(CC(C)NCC(O)c2cccc(C(F)(F)F)c2)cc1 (stereo not drawn) [TCMDC-131471] | 20% | 
Cc1c(C(=O)N[C@@H](C)c2ccccc2)c2cc(O)c(Br)cc2n1C1CCCCC1 [TCMDC-135454] | -62.04% | 
COc1c(F)cc(CC(C)NCC(O)c2cccc(Cl)c2)cc1F (stereo not drawn) [TCMDC-131518] | 14.1% | 
N=c1c2c(n(Cc3ccc(Cl)cc3Cl)c3c1CCC3)CCCC2 [TCMDC-125310] | 74.48% | 
COc1ccc(NC(=S)NC(NC(=O)CF)C(Cl)(Cl)Cl)cc1[N+](=O)[O-] (stereo not drawn) [TCMDC-124240] | -10.17% | 
CCC1=C[C@@H]2CN(C1)Cc1c([nH]c3ccccc13)[C@@](C(=O)OC)(c1cc3c(cc1OC)N(C)[C@H]1[C@@](O)(C(=O)OC)[C@H](O)[C@]4(CC)C=CCN5CC[C@]31[C@@H]54)C2 [TCMDC-137769] | 33.28% | 
Cl.c1ccc2c(NCCCCCCCCCNc3c4ccccc4nc4ccccc34)c3ccccc3nc2c1 [TCMDC-124286] | 134.6% | 

SMILES | % Inhibition (48 h, 5 µM; inhibitor) | % Inhibition (48 h, 5 µM, inhibitor)
Cl.c1ccc2c(NCCCCCCNc3c4ccccc4nc4ccccc34)c3ccccc3nc2c1 [TCMDC-124285] | 125.5% | 
C#CCN1CCC2=C(C1)c1c(O)cc(C(C)C(C)CCc3ccc(F)cc3)cc1OC2(C)C (stereo not drawn) [TCMDC-125707] | -44.99% | 
Cc1ccc(CC(C)NCC(O)c2cccc(C(F)(F)F)c2)cc1 (stereo not drawn) [TCMDC-131476] |  | 12.88%
COc1cc2c(cc1OC)CN(CCCCNC(=O)c1ccc(NC(=O)c3cc(Cl)cc(Cl)c3)cc1)CC2 [TCMDC-138217] | -10.96% | 
COc1ccc(CC(C)NCC(O)c2cccc(C(F)(F)F)c2)cc1F (stereo not drawn) [TCMDC-131490] | 18.55% | 
C=Cc1cc(OC)c2c(c1)c(=O)oc1c2cc(OC)c2c(O)ccc([C@H]3O[C@H]([C@H](C)O)[C@H](O)[C@H]3O)c21 [TCMDC-141972] | 49.56% | 
CC(=O)Nc1ccc(OCCN(CC(F)(F)F)c2ccc(C#N)cc2C(F)(F)F)cc1 [TCMDC-135848] | 17.4% | 
NC(N)=NC(=O)Nc1cc(Br)c(Cl)c(Br)c1 [TCMDC-137464] | 72.05% | 
CCC1(C)CC(CCNCc2ccccc2O)(c2ccc(F)cc2)CCO1 (stereo not drawn) [TCMDC-124006] | -8.682% | 
COc1ccc(CC(C)NCC(O)c2cccc(Cl)c2F)cc1 (stereo not drawn) [TCMDC-131488] | 21.97% | 
COc1cc(NC(=O)/C=C/c2cc3ccccc3n2C)ccc1OCCN(C(C)C)C(C)C [TCMDC-139900] | 118% | 
Cc1ccc(CC(C)NCC(O)c2cccc(C(F)(F)F)c2)cc1 (stereo not drawn) [TCMDC-131450] |  | 20.44%
Cc1ccc(CC(C)(C)NCC(O)c2cccc(C(F)(F)F)c2)cc1 (stereo not drawn) [TCMDC-131445] | -8.892% | 
CC[C@H]1CN2CC[C@H]1C[C@@H]2[C@@H](O)c1ccnc2ccccc12 [TCMDC-125880] | 69.34% | 
CCCN(CCC)CCOC(=O)C(OCC)(c1ccccc1)c1ccccc1 [TCMDC-131392] | -25.5% | 
COc1ccc2[nH]cc(C3=CCN(Cc4ccccc4)CC3)c2c1 [TCMDC-139048] | -90.48% | 
CC(Cc1ccc(SC(C)(C)C)cc1)NCC(O)c1cccc(Cl)c1 (stereo not drawn) [TCMDC-131492] | -3.8% | 
CC(C)N(C)C(=O)n1cnc(S(=O)(=O)C2CC3CCC2C3)n1 (stereo not drawn) [TCMDC-134379] | 65.83% | 
O=C(NC1CCC(CN2CCC(c3c[nH]c4ccccc34)CC2)CC1)C1(O)c2ccccc2-c2ccccc21 (stereo not drawn) [TCMDC-139901] | 25.48% | 
Cc1nc2ccccn2c1C1(O)C(=O)Nc2c(Cl)cc(Cl)cc21 (stereo not drawn) [TCMDC-124526] | 6.508% | 
COc1ccc(CC(C)NCC(O)c2ccc(Cl)c(Cl)c2)cc1 (stereo not drawn) [TCMDC-131514] | 0.9057% | 
